Compounds with a hit are over-represented: about 2.4% of the library has one in this group of screens.
D2 ag-1: human D2 receptor agonism in beta-arrestin assay. P14416. DiscoveRx PathHunter D2 beta-arrestin, luminescence, 90 min; 100% = 57 uM dopamine signal. 360,000 compounds, 0.084% hits. activation, % (no concentration beside the values); in the data active = activation above about 40%; inconclusive = between about 15% and that limit
Target sequence (P14416 whole entry, looked up): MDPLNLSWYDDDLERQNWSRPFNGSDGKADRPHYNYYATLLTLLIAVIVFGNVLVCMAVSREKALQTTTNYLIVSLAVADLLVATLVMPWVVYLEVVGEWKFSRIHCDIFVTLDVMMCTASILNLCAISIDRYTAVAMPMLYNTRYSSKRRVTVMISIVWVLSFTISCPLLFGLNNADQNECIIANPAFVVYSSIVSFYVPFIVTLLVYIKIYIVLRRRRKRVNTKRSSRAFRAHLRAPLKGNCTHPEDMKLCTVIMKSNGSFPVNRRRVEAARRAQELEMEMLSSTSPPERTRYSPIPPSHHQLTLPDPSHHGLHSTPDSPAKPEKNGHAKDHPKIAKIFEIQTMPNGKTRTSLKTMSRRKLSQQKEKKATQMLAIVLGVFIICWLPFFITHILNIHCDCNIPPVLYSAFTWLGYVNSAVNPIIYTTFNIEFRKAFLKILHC
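Agonist mode: compounds alone added to overnight-plated D2 PathHunter cells for 90 min at 37 C, with 57 uM final dopamine (EC100) defining full response. Beta-arrestin recruitment detected by chemiluminescent reagent, read after 1 h at ambient temperature.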
D2 PAM-1: positive allosteric modulators of human D2 dopamine receptor; 340,000 compounds, 0.34% hits; potentiation, % at 10 µM; P14416; HEK293 T-REx D2, calcium flux, EC20 dopamine potentiation;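 active = potentiation over 3 SD above the plate norm, cut at about 30% in these data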
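Tetracycline-induced Hek293 Trex D2 cells, force-coupled to calcium, loaded with no-wash calcium dye. Compound added with 180 s kinetic read for agonism, then EC20 dopamine and a further 180 s read for potentiation.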
D2 PAM-2: potentiates the human D2 dopamine receptor allosterically; P14416; DiscoveRx D2 beta-arrestin cells, luminescence, 90 min; 100% = 57 uM dopamine signal; potentiation, % (no concentration beside the values); 360,000 compounds, 0.23% hits; in the data active = potentiation above about 50%; inconclusive = mostly about 30% to 49%
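PathHunter D2 cells, attached overnight at 37 deg C, received compound in DMSO plus dopamine at EC20 (50 nM final) for 90 min at 37 deg C. Beta-arrestin recruitment was read as luminescence after 1 h with detection reagent at ambient temperature.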
D2 antagonist: antagonizes the human D2 dopamine receptor; HEK293 TREx D2 cells, calcium flux, dopamine EC80; inhibition, % at 10 µM; 340,000 compounds, 2% hits; in the data active = inhibition above about 30%; inactive = below that, where a call was filed
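Inhibition of EC80 dopamine-driven calcium flux, recorded kinetically, defines activity here; cells are a tetracycline-induced HEK293 T-REx line expressing force-coupled D2.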
D2 ag-2: activates the human D2 dopamine receptor | HEK293 T-REx D2 cells, calcium flux agonist mode | activation, % at 2 µM | 340,000 compounds, 0.53% hits;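 active = activation over 3 SD above normal in the single-dose calcium agonist read, cut at about 30% in these data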
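HEK293 Trex D2 cells, tetracycline-induced, o/n 30 C 5% CO2; no-wash Ca dye, RT 30–90 min; 10-cycle baseline, 23 nl cpd added, kinetic Ca read 180 s; agonist hits = positive Ca response.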
Numbers stand for hits.

For CCN(CC)CCNC(=O)c1cc(Cl)c(N)cc1OC the results were D2 ag-1 inactive, D2 PAM-1 inactive, D2 PAM-2 inactive, D2 antagonist 82 and D2 ag-2 inactive.
`Cc1ccc(Cn2nnc3c(=O)[nH]c(C4CCCN(S(=O)(=O)c5ccc(F)cc5)C4)nc32)cc1` (stereo not drawn) gave D2 ag-1 inactive, D2 PAM-2 inactive, D2 antagonist inactive and D2 ag-2 inactive.
`Cc1csc(NS(=O)(=O)c2cccc([N+](=O)[O-])c2)n1` gave D2 ag-1 inactive, D2 PAM-1 inactive, D2 PAM-2 inactive, D2 antagonist 34 and D2 ag-2 inactive.
Screening CCc1nn(CC(=O)NCCCN2CCc3ccccc3C2)c(=O)c2cc3sccc3n12 returned D2 ag-1 inactive, D2 PAM-1 inactive, D2 PAM-2 inactive, D2 antagonist 79.1 and D2 ag-2 inactive.
Screening COc1ccc(C(CC(=O)Nc2ccc(C)cn2)N2Cc3ccccc3C2=O)cc1OC (stereo not drawn) returned D2 PAM-1 inactive and D2 ag-2 inactive.
`Cc1ccc(C(=O)O/N=C(\N)c2cccc([N+](=O)[O-])c2)cc1` gave D2 ag-1 inconclusive, D2 PAM-1 inactive, D2 PAM-2 60, D2 antagonist inactive and D2 ag-2 inactive.
`OCCNCc1cc(Br)ccc1OCc1ccccc1Cl` gave D2 ag-1 inactive, D2 PAM-1 inactive, D2 PAM-2 inactive, D2 antagonist 42 and D2 ag-2 inactive.
CC(C)n1cnc2c(N(C)c3ccccc3)nc(N(CCN(C)C)Cc3ccccc3)nc21 was read as D2 ag-1 inactive, D2 PAM-1 inactive, D2 PAM-2 inactive, D2 antagonist 34 and D2 ag-2 inactive.
`CCCOc1cc(N)ccc1C(=O)OCCN(CC)CC` gave D2 ag-1 inactive, D2 PAM-1 inactive, D2 PAM-2 inactive, D2 antagonist inactive and D2 ag-2 inactive.
Screening O=C(CSc1oc(-c2ccc(F)cc2)nc1S(=O)(=O)c1ccc(Cl)cc1)c1ccccc1 returned D2 PAM-1 inactive and D2 ag-2 inactive.
For CCn1cc2nc(SCC(=O)Nc3cccc(Cl)c3C)n(Cc3ccc(Cl)cc3)c(=O)c2n1 the results were D2 PAM-1 inactive and D2 ag-2 inactive.
For COCCN(C(=O)COC(=O)/C=C/c1ccc(C(F)(F)F)cc1)c1c(N)n(Cc2ccccc2)c(=O)[nH]c1=O the results were D2 ag-1 inactive, D2 PAM-1 inactive, D2 PAM-2 inactive, D2 antagonist 45.3 and D2 ag-2 inactive.
For O=C(Cc1ccccc1)N1CCN(c2ncccn2)CC1 the results were D2 ag-1 inactive, D2 PAM-1 inactive, D2 PAM-2 inactive, D2 antagonist inactive and D2 ag-2 inactive.
Screening c1ccc(OCCNc2nc(NCC3CC3)nc3cc(-c4ccccc4)sc23)cc1 returned D2 ag-1 44.0 and D2 PAM-2 inactive.
Cc1ccc(NC(=O)CCCCCN2C(=O)c3ccccc3C2=O)nc1 was read as D2 ag-1 inactive, D2 PAM-1 inactive, D2 PAM-2 inactive, D2 antagonist inactive and D2 ag-2 inactive.
O=C(NC1CC2CCC(C1)N2Cc1ccco1)c1ccccc1 (stereo not drawn) was read as D2 ag-1 inactive, D2 PAM-1 inactive and D2 PAM-2 inactive.
Screening COc1ccc(C2C(C#N)=C(C)NC3=C2S(=O)(=O)c2ccccc23)cc1 (stereo not drawn) returned D2 ag-1 inactive, D2 PAM-1 32, D2 PAM-2 inactive, D2 antagonist inactive and D2 ag-2 inactive.
`FC(F)Sc1ccc(NC(=S)NC2CCCCC2)cc1` gave D2 ag-1 inactive, D2 PAM-1 inactive, D2 PAM-2 inactive, D2 antagonist inactive and D2 ag-2 inactive.
`CCN(CC)CCNC(=O)c1cc2cc(Br)ccc2s1` gave D2 ag-1 inactive, D2 PAM-1 inactive, D2 PAM-2 inactive, D2 antagonist 50.3 and D2 ag-2 inactive.
CCOC(=O)C1CCN(C(=O)c2nn(-c3ccc(C)cc3)c(=O)n(C)c2=O)CC1 was read as D2 PAM-1 inactive and D2 ag-2 inactive.
O=C(CSc1nc2sc3c(c2c(=O)[nH]1)CCCC3)NCCO was read as D2 ag-1 inactive, D2 PAM-1 inactive, D2 PAM-2 inactive, D2 antagonist 42 and D2 ag-2 inactive.
CCOC(=O)C1C(C(=O)OCC)C1(c1ccccc1)c1ccccc1 (stereo not drawn) was read as D2 ag-1 inactive, D2 PAM-1 inactive, D2 PAM-2 inactive, D2 antagonist inactive and D2 ag-2 inactive.
Cc1ccc(C(=O)Nc2c(C(=O)N3CCOCC3)cnn2-c2ccccc2)cc1 was read as D2 ag-1 inactive, D2 PAM-1 32.6, D2 PAM-2 inactive, D2 antagonist inactive and D2 ag-2 inactive.
For CC1=C(C(=O)N2CCCCC2)C(c2cccc(Cl)c2)n2c(nc3ccccc32)N1 (stereo not drawn) the results were D2 PAM-1 inactive and D2 ag-2 inactive.
`COc1ccc(CCNC(=O)[C@H](C)NC(=O)N2CCn3c2nc2ccccc23)cc1OC` gave D2 ag-1 inactive, D2 PAM-1 inactive, D2 PAM-2 inactive, D2 antagonist 37 and D2 ag-2 inactive.
Screening CCOC(=O)c1cc(-c2ccc(OC)cc2)n(CCC(=O)NC2CCCCC2)c1C returned D2 PAM-1 inactive and D2 ag-2 inactive.
Screening C[C@@H]1O[C@@H](Oc2c(-c3ccc(O)c(O)c3)oc3cc(O)cc(O)c3c2=O)[C@H](O)[C@H](O)[C@H]1O returned D2 ag-1 inactive and D2 PAM-2 inactive.
For O=S(=O)(c1ccccc1)N1CCN(C(=S)NCCc2ccccc2)CC1 the results were D2 ag-1 inactive, D2 PAM-1 inactive, D2 PAM-2 inactive, D2 antagonist 38 and D2 ag-2 inactive.
CC(C)CNc1ncnc2c1sc1nc(N3CCOCC3)c3c(c12)CC(C)(C)OC3 was read as D2 ag-1 inactive, D2 PAM-1 inactive, D2 PAM-2 inactive, D2 antagonist 32.9 and D2 ag-2 inactive.
For Cc1ccc(CN2C(=O)CCSc3ccc(Cl)cc32)cc1 the results were D2 ag-1 inactive, D2 PAM-1 inactive, D2 PAM-2 inactive, D2 antagonist inactive and D2 ag-2 inactive.
For COc1ccc(/C=C/c2c(-c3ccc(OC)cc3)oc3ccccc23)cc1 the results were D2 ag-1 inactive, D2 PAM-1 inactive, D2 PAM-2 inactive, D2 antagonist inactive and D2 ag-2 inactive.
For CCCc1nnc2n1N=C(c1ccc(OC)c(OC)c1)CS2 the results were D2 ag-1 inactive, D2 PAM-1 89, D2 PAM-2 inactive, D2 antagonist inactive and D2 ag-2 inactive.
For CC(C)OCCCNC(=O)Cc1ccc(NC(=O)N2CCCCc3ccccc32)cc1 the results were D2 PAM-1 inactive and D2 ag-2 inactive.

Assay outcomes as filed in PubChem BioAssay.
